Screens as filed in PubChem.
The list is not random: actives were taken first. Their share in the collection is about 17%.
ATXN2 expr inh: Primary qHTS for Inhibitors of ATXN expression; HEK-293 ATXN2-luciferase reporter, luminescence, 24 h; Potency, µM (highest dose often 57 µM), hits mostly inhibitors; 0.72% of 360,000 active; also: nearly all actives have a fitted effect of over 55% in size
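qHTS (up to 57 uM final) was run with 24 h compound exposure of reporter cells at 37 °C. Each well was multiplexed: SteadyGlo luminescence measured ATXN2-luciferase expression after a fluorogenic Gly-Phe-AFC viability readout (25 uM final).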
ATXN viability: Viability Counterscreen for Primary qHTS for Inhibitors of ATXN expression; S2 cells (HEK-293 line with an ATXN2-luciferase reporter) viability, CellTiter-Fluor protease fluorescence, 24 h; Potency, µM (doses to about 56.7 µM), hits mostly cytotoxic; 0.49% of 400,000 active; AID 651635, 2014; also: nearly all actives have a fitted effect of over 40% in size
TDP1 cell CPT: qHTS for Inhibitors of human tyrosyl-DNA phosphodiesterase 1 (TDP1): qHTS in cells in presence of CPT; chicken DT40 Tdp1-/-;hTDP1 cells + 20 nM CPT, ATP luminescence, 48 h; Potency, µM (top dose mostly 46.2 µM), hits mostly inhibitors; 12% of 420,000 active; also: nearly all actives have a fitted effect of over 55% in size
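Chicken DT40 Tdp1-/- cells complemented with human TDP1, 400 cells/well, exposed to compounds plus 20 nM camptothecin for at least 48 h at 37 C; viability read as ATP content by CellTiter-Glo luminescence.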
TDP1 cell noCPT: qHTS for Inhibitors of human tyrosyl-DNA phosphodiesterase 1 (TDP1): qHTS in cells in absence of CPT; DT40 Tdp1-/- hTDP1 cells, no CPT, ATP luminescence, 48 h; 15% of 420,000 active; AID 686978, 2013; Potency, µM (titrated, usually from 46.2 µM), hits mostly inhibitors; also: nearly all actives have a fitted effect of over 55% in size
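Compound effects on proliferation are scored in DT40 Tdp1-/-;hTDP1 cells in the absence of CPT. ATP levels (CellTiter-Glo luminescence) are recorded after a ≥48 hr, 37 °C incubation.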
HepG2 viability: qHTS for Inhibitors of TGF-b: Cytotox Counterscreen. HepG2 CAGA-GFP viability, ATP luminescence, 18 h. Potency, µM (doses to about 46.1 µM), usual class: cytotoxic. 0.76% of 410,000 active. AID 588856, 2011
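CellTiter-Glo luminescence gave cytotoxicity after 18 hours at 37 degrees C. The cells were HepG2 CAGA-GFP in 1% FBS DMEM, stimulated with 500 pg/mL TGF-beta after compound addition. %Activity was normalised to no-cell wells (complete cell-killing) and DMSO (no toxicity), and curves were fitted and classified.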
TGFb SMAD3 inh: qHTS for Inhibitors of TGF-b; AID 588855, 2011; 1.2% of 410,000 active; HepG2 CAGA-GFP TGF-b/SMAD3 reporter, GFP fluorescence, 18 h; TGF-beta stimulated, 500 pg/mL final; Potency, µM (doses to about 46.1 µM), most hits filed as inhibitors; also: nearly all actives have a fitted effect of over 65% in size
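Inhibition of TGF-beta-driven CAGA-GFP reporter expression in HEPG2 cells is measured by cellular GFP fluorescence after 18 h stimulation with 500 pg/mL recombinant TGF-beta in 1% FBS medium at 37 degrees C.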
Hits are given with their value; – = inactive; ? = inconclusive; · = no result shown; [ ] = another dose, or the depositor's remark. Calls follow the shape of the dose curve; as a rule, active = well fitted curve in the direction sought with a large enough effect; inconclusive = small, poorly fitted or top-dose-only effect, or another doubt; inactive = no such curve, though single readings can be large; an effect the other way counts as inactive or inconclusive.

SMILES	ATXN2 expr inh	ATXN viability	TDP1 cell CPT	TDP1 cell noCPT	HepG2 viability	TGFb SMAD3 inh
CCN(CC)S(=O)(=O)c1ccc(NC(=O)NCc2noc3ccc(C)cc23)cc1	?	?	21µM	23µM	–	?
O=C(CSc1nnc(-c2ccccc2)n1-c1ccccc1)c1cccs1	–	–	?	12µM	–	–
CCn1nc(C)c(CN2CCC(n3nccc3NC(=O)c3ccc4c(c3)OCO4)CC2)c1C	–	–	–	–	–	–
CCOC(=O)CSc1nc2ccccc2c(=O)n1CC1COc2ccccc2O1 (stereo not given)	·	·	?	18µM	–	–
COc1ccc2c(c1)cc(C(=O)N[C@@H](CCSC)C(=O)N1CCC[C@H]1C(=O)O)n2C	–	–	–	–	–	–
Cc1cccc(N2CCN(C(c3ccc(F)cc3)c3nnc(-c4ccccc4)o3)CC2)c1C (stereo not given)	–	–	?	16µM	–	–
O=C1NC[C@@H](CCCCN2C[C@H](Cc3ccc(O)cc3)N(CCc3ccccc3)C(=O)C2=O)N(CCc2ccc(O)cc2)C1=O	–	–	–	–	·	·
C/C(=N\NC(=O)CC#N)C1COc2ccccc2O1 (stereo not given)	–	–	?	?	–	–
O=S(=O)(NCCc1ccccc1)c1cccc(S(=O)(=O)N2CCOCC2)c1	–	–	–	?	–	–
Cc1ccc(C(=O)Nc2ccc(C(=O)N3CCCCC3)cc2)cc1	·	–	–	–	–	–
COCCNC(=O)C1(C)CCCN(C(=O)c2cccnc2SC)C1 (stereo not given)	–	–	–	–	–	–
Cc1ccc(-c2nnc(CSc3nc4cc5c(cc4cc3C)OCO5)o2)cc1	–	–	?	20.6µM	–	–
CC(C)c1ccc(NC(=O)CN2C(=O)CCc3cc(S(=O)(=O)N4CCOCC4)ccc32)cc1	–	–	?	–	–	?
Cc1ccc(C)c(NC(=O)CSc2nc3c(c(=O)n2C)SC(C)C3)c1 (stereo not given)	–	–	?	?	–	–
Cc1cn([C@H]2C[C@H](O)[C@@H](CNCc3ccc(-c4cc(Cl)ccc4C(F)(F)F)o3)O2)c(=O)[nH]c1=O	–	–	?	?	–	–
COc1ccc(S(=O)(=O)N2CCOC2CNC(=O)C(=O)NCc2ccccn2)cc1OC (stereo not given)	·	?	?	–	–	–
COCCCN(C(=O)c1ccco1)c1nc(-c2ccc(OC)cc2)cs1	–	–	16µM	21µM	–	–
Cc1cc(C)c(C)c(S(=O)(=O)NCc2ccc(C(=O)NCC3CCCO3)cc2)c1C (stereo not given)	–	–	?	–	–	–
CC(=O)c1cc(F)c(N2CCCC2)cc1C	–	–	21µM	21µM	–	–
CCCN1C(=O)c2oc3cc(C)cc(C)c3c(=O)c2C1c1ccc(F)cc1 (stereo not given)	–	–	–	–	–	–
CCOC(=O)N/N=C/c1cn(CCCOc2ccccc2)c2ccccc12	–	–	?	?	–	–
O=C(c1ccc2c(c1)N(Cc1ccccc1F)C(=O)c1ccccc1S2(=O)=O)N1CCCC1	–	–	?	23µM	–	–
COc1ccc(C2CC(=O)C(C=NCCN3CCN(C(=S)Nc4ccccc4)CC3)=C(O)C2)cc1OC (stereo not given)	–[11.3 µM]	–	–	–	–	–
O=C(Cc1ccccc1)N(Cc1cccnc1)c1nc2c(Cl)cccc2s1	·	·	–	?	–	–
O=C(NC(=S)Nc1ccc(N2CCCCC2)c(Cl)c1)c1cccs1	–	–	7.3µM	5.8µM	–	?
SMILES	ATXN2 expr inh	ATXN viability	TDP1 cell CPT	TDP1 cell noCPT	HepG2 viability	TGFb SMAD3 inh
COc1cc2c3c(c1)C(C)CC(C)(C)N3C(=O)C2=O (stereo not given)	–	–	2.6µM	5.2µM	–	–
Cc1cccc(/C=C\c2nc3ccccc3c(=O)[nH]2)c1	–	–	20.6µM	18.4µM	–	–
CCc1ccccc1NC(=O)N1CCC(CN2CCc3ccccc3C2)CC1	·	·	–	?	–	–
COc1ccc(C2=NOC(Cn3nc(-c4ccccc4)cc3C(=O)NCc3ccccc3OC)C2)cc1 (stereo not given)	–	–	11.6µM	10.3µM	–	–
COCCCNC(=O)c1sc2ncccc2c1-n1cccc1	–	–	–	–	–	–
c1ccc(N2CCOCC2)c(Nc2nc3ccccc3n3cnnc23)c1	?	?	21µM	16µM	–	–
Cc1noc(C)c1-c1cc(N(C)Cc2ccco2)ncn1	·	·	?	–	·	·
COc1ccc(-c2nc3cccc(C)n3c2Nc2ccc(C)cc2)cc1	·	·	20µM	13µM	·	·
Cc1ccc(Nc2c(-c3cccc(Cl)c3)nc3cccc(C)n23)cc1	–	–	?	16µM	–	?
CCCCc1nc(Cl)c(C#N)c2c1CSC(C)(C)C2	·	–	–	–	–	–
Fc1ccccc1COc1ccc(/C=N/NC(=S)NCc2ccccc2)cc1	–	–	12µM	13µM	–	–
COCCNCC(=O)N1c2ccccc2Sc2ccccc21	–	–	–	–	–	–
COCCc1nn2c(=O)cc(COC(=O)c3ccccc3C)nc2s1	·	·	–	–	–	–
COC(=O)c1cc(OC)c(OC)cc1NC(=O)CCc1ccc(C)o1	–	–	?	?	–	–
COC(=O)[C@@H]1CCCN1C(=O)c1cc(NC(=O)c2ccccc2)cc2ncn(C3CCCC3)c12	·	–	–	–	·	·
O=C(Nc1cc(C(F)(F)F)ccc1-n1cncn1)c1ccc(Br)cc1	–	–	–	–	–	–
COc1cc(NC(=O)C2(C)CCCN(C(C)C)C2)cc(OC)c1OC (stereo not given)	–	–	–	–	–	–
CCOC(=O)c1c(S(=O)(=O)Nc2ccc(F)cc2C)c(C)n(C)c1C	–	–	–	–	–	–
Cc1oc(-c2ccccc2NC(=O)c2ccccn2)nc1CNC(=O)c1ccc(Oc2ccccc2)o1	·	–	–[9.04 µM]	–	·	·
CCOc1ccccc1N1CCN(C(=O)c2ccc3[nH]c4c(c3c2)CCCC4)CC1	–	–	21µM	?	–	–
CCCCCCOc1ccc(OC(=O)c2ccncc2)cc1	–	–	13µM	23µM	–	–
COc1ccc(C(=O)OCC(=O)N(Cc2ccccc2)Cc2ccccc2)c(O)c1	·	–	?	18µM	–	–
